# In publication PMC5540273 (PLoS ONE, 2017):
# Values joined by “and” are separate entries in the source; they are usually repeats but may differ in a detail not shown here. Equal entries are not always repeated. Where two headings read alike, the source gives them in different places.
# Columns and labels:
# [1] = tested on: T1, RSK2(Kin.Dom.1-N-terminal); details: concentration: 1 μM, replicates: in singlicate, n = 1
# T1 construct: gene RPS6KA3
# [2] = tested on: T2, RSK2(Kin.Dom.2-C-terminal); details: concentration: 1 μM, replicates: in singlicate; n = 1
# T2 construct: gene RPS6KA3
# [3] = tested on: T3, RSK3(Kin.Dom.1-N-terminal); details: concentration: 1 μM, replicates: in singlicate, n = 1
# T3 construct: gene RPS6KA2
# [4] = tested on: T4, RSK3(Kin.Dom.2-C-terminal); details: concentration: 1 μM, replicates: in singlicate, n = 1
# T4 construct: gene RPS6KA2
# [5] = tested on: T5, RSK4(Kin.Dom.1-N-terminal); details: concentration: 1 μM, replicates: in singlicate, n = 1
# T5 construct: gene RPS6KA6
# [6] = tested on: T6, RSK4(Kin.Dom.2-C-terminal); details: concentration: 1 μM, replicates: in singlicate, n = 1
# T6 construct: gene RPS6KA6
# S6K1 = details: concentration: 1 μM, replicates: in singlicate, n = 1
# SBK1 = details: concentration: 1 μM, replicates: in singlicate, n = 1
# SGK2 = details: concentration: 1 μM, replicates: in singlicate, n = 1
# SGK3 = details: concentration: 1 μM, replicates: in singlicate, n = 1
# SGK = details: concentration: 1 μM, replicates: in singlicate, n = 1
# SIK2 = details: concentration: 1 μM, replicates: in singlicate, n = 1
# SIK = details: concentration: 1 μM, replicates: in singlicate, n = 1
# SLK = details: concentration: 1 μM, replicates: in singlicate, n = 1
# SNARK = tested on: T7, SNARK; details: concentration: 1 μM, replicates: in singlicate, n = 1
# T7 construct: gene NUAK2
# SNRK = details: concentration: 1 μM, replicates: in singlicate, n = 1
# SRC = details: concentration: 1 μM, replicates: in singlicate, n = 1
# SRMS = details: concentration: 1 μM, replicates: in singlicate; n = 1
# SRPK1 = details: concentration: 1 μM, replicates: in singlicate, n = 1
# SRPK2 = details: concentration: 1 μM, replicates: in singlicate, n = 1
# 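Further: KINOMEscan kinase panel screen.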
smiles,measurement,setting,value
NCCNS(=O)(=O)c1ccc(-c2ccnc3[nH]ccc23)cc1 [GSK977617],%Inh,[1]; 1 µM,79% and 60%
same,%Inh,[2],0%
same,%Inh,[3]; 1 µM,40% and 14%
same,%Inh,[4]; 1 µM,29% and 22%
same,%Inh,[5]; 1 µM,54% and 23%
same,%Inh,[6]; 1 µM,48% and 37%
same,%Inh,S6K1; 1 µM,71% and 73%
same,%Inh,SBK1; 1 µM,79% and 57%
same,%Inh,SGK2; 1 µM,24% and 4%
same,%Inh,SGK3; 1 µM,57% and 44%
same,%Inh,SGK; 1 µM,45% and 33%
same,%Inh,SIK2; 1 µM,12% and 0%
same,%Inh,SIK; 1 µM,21% and 0%
same,%Inh,SLK; 1 µM,89% and 75%
same,%Inh,SNARK; 1 µM,89% and 82%
same,%Inh,SNRK; 1 µM,16% and 0%
same,%Inh,SRC; 1 µM,11% and 0%
same,%Inh,SRMS,0%
same,%Inh,SRPK1; 1 µM,87% and 65%
same,%Inh,SRPK2; 1 µM,6% and 0%
CCCCCc1nc2c(N)ncnc2n1CCCCC [SKF-97255],%Inh,[1],32%
same,%Inh,[2],0%
same,%Inh,[3],0%
same,%Inh,[4],7%
same,%Inh,[5],20%
same,%Inh,[6],0%
same,%Inh,S6K1,13%
same,%Inh,SBK1,0%
same,%Inh,SGK2,0%
same,%Inh,SGK3,0%
same,%Inh,SGK,0%
same,%Inh,SIK2,1%
same,%Inh,SIK,8%
same,%Inh,SLK,8%
same,%Inh,SNARK,0%
same,%Inh,SNRK,0%
same,%Inh,SRC,14%
same,%Inh,SRMS,25%
same,%Inh,SRPK1,0%
same,%Inh,SRPK2,11%
CC(C)(C)n1cnc2c(N)ncnc21 [SKF-97359],%Inh,[1],0%
same,%Inh,[2],18%
same,%Inh,[3],2%
same,%Inh,[4],18%
same,%Inh,[5],0%
same,%Inh,[6],46%
same,%Inh,S6K1,5%
same,%Inh,SBK1,0%
same,%Inh,SGK2,0%
same,%Inh,SGK3,0%
same,%Inh,SGK,0%
same,%Inh,SIK2,0%
same,%Inh,SIK,0%
same,%Inh,SLK,0%
same,%Inh,SNARK,0%
same,%Inh,SNRK,0%
same,%Inh,SRC,0%
same,%Inh,SRMS,0%
same,%Inh,SRPK1,0%
same,%Inh,SRPK2,36%
Nc1nc(-c2ccc3c(N)n[nH]c3c2)cc(N2CCCC2)n1 [GSK2227430],%Inh,[1],0%
same,%Inh,[2],0%
same,%Inh,[3],20%
same,%Inh,[4],17%
same,%Inh,[5],0%
same,%Inh,[6],0%
same,%Inh,S6K1,0%
same,%Inh,SBK1,8%
same,%Inh,SGK2,0%
same,%Inh,SGK3,8%
same,%Inh,SGK,0%
same,%Inh,SIK2,0%
same,%Inh,SIK,0%
same,%Inh,SLK,0%
same,%Inh,SNARK,3%
same,%Inh,SNRK,0%
same,%Inh,SRC,0%
same,%Inh,SRMS,0%
same,%Inh,SRPK1,4%
same,%Inh,SRPK2,0%
Cc1ccc(C(=O)NCC(N)=O)cc1-n1c(C)cc(OCc2ccc(F)cc2F)c(Br)c1=O,%Inh,[1],0%
same,%Inh,[2],0%
same,%Inh,[3],22%
same,%Inh,[4],9%
same,%Inh,[5],0%
same,%Inh,[6],29%
same,%Inh,S6K1,3%
same,%Inh,SBK1,0%
same,%Inh,SGK2,0%
same,%Inh,SGK3,0%
same,%Inh,SGK,0%
same,%Inh,SIK2,0%
same,%Inh,SIK,6%
same,%Inh,SLK,24%
same,%Inh,SNARK,0%
same,%Inh,SNRK,15%
same,%Inh,SRC,16%
same,%Inh,SRMS,0%
same,%Inh,SRPK1,0%
same,%Inh,SRPK2,0%
